Data reported in PubChem BioAssay.
Activity calls are given as the source filed them.

Tests used:
[1] = binders of probe aFSTL3 on microarray, primary screen, stem cell growth factor project, biochemical, small-molecule microarray, fluorescence 635/667 (AID 1064); settings: higher = more signal;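 further: measures binding of the biotinylated anti-FSTL3 antibody to printed compounds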
[2] = binders from COS7 lysate, DM2A8 probe, primary screen, torsin A project, cell lysate, small-molecule microarray, fluorescence 635/667 (AID 1065); settings: higher = more signal, COS7 lysate expressing mutant human TOR1A
[3] = binders of probe aFGF2 on microarray, primary screen, stem cell growth factor project, biochemical, small-molecule microarray, fluorescence 635/667 (AID 1067); settings: higher = more signal;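 further: measures binding of biotinylated aFGF2 protein to printed compounds on slides; z-score merges feature fluorescence and signal-to-noise across triplicate slides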
[4] = binders of probe aFGF10 on microarray, primary screen, stem cell growth factor project, biochemical, small-molecule microarray, fluorescence 635/667 (AID 1071); settings: higher = more signal;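 further: score merges 667 nm spot intensity and signal to noise from triplicate slides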
[5] = target: Neurogenic locus notch homolog protein 2 (Homo sapiens) (UniProt Q04721); assay: Notch2 binders on small-molecule microarrays, primary screen, biochemical, small-molecule microarray, 635 nm fluorescence, stem cell growth factors (AID 1073); settings: Notch2 binding, higher = more signal
Neurogenic locus notch homolog protein 2 (Homo sapiens), sequence (Q04721 whole entry, looked up, canonical isoform): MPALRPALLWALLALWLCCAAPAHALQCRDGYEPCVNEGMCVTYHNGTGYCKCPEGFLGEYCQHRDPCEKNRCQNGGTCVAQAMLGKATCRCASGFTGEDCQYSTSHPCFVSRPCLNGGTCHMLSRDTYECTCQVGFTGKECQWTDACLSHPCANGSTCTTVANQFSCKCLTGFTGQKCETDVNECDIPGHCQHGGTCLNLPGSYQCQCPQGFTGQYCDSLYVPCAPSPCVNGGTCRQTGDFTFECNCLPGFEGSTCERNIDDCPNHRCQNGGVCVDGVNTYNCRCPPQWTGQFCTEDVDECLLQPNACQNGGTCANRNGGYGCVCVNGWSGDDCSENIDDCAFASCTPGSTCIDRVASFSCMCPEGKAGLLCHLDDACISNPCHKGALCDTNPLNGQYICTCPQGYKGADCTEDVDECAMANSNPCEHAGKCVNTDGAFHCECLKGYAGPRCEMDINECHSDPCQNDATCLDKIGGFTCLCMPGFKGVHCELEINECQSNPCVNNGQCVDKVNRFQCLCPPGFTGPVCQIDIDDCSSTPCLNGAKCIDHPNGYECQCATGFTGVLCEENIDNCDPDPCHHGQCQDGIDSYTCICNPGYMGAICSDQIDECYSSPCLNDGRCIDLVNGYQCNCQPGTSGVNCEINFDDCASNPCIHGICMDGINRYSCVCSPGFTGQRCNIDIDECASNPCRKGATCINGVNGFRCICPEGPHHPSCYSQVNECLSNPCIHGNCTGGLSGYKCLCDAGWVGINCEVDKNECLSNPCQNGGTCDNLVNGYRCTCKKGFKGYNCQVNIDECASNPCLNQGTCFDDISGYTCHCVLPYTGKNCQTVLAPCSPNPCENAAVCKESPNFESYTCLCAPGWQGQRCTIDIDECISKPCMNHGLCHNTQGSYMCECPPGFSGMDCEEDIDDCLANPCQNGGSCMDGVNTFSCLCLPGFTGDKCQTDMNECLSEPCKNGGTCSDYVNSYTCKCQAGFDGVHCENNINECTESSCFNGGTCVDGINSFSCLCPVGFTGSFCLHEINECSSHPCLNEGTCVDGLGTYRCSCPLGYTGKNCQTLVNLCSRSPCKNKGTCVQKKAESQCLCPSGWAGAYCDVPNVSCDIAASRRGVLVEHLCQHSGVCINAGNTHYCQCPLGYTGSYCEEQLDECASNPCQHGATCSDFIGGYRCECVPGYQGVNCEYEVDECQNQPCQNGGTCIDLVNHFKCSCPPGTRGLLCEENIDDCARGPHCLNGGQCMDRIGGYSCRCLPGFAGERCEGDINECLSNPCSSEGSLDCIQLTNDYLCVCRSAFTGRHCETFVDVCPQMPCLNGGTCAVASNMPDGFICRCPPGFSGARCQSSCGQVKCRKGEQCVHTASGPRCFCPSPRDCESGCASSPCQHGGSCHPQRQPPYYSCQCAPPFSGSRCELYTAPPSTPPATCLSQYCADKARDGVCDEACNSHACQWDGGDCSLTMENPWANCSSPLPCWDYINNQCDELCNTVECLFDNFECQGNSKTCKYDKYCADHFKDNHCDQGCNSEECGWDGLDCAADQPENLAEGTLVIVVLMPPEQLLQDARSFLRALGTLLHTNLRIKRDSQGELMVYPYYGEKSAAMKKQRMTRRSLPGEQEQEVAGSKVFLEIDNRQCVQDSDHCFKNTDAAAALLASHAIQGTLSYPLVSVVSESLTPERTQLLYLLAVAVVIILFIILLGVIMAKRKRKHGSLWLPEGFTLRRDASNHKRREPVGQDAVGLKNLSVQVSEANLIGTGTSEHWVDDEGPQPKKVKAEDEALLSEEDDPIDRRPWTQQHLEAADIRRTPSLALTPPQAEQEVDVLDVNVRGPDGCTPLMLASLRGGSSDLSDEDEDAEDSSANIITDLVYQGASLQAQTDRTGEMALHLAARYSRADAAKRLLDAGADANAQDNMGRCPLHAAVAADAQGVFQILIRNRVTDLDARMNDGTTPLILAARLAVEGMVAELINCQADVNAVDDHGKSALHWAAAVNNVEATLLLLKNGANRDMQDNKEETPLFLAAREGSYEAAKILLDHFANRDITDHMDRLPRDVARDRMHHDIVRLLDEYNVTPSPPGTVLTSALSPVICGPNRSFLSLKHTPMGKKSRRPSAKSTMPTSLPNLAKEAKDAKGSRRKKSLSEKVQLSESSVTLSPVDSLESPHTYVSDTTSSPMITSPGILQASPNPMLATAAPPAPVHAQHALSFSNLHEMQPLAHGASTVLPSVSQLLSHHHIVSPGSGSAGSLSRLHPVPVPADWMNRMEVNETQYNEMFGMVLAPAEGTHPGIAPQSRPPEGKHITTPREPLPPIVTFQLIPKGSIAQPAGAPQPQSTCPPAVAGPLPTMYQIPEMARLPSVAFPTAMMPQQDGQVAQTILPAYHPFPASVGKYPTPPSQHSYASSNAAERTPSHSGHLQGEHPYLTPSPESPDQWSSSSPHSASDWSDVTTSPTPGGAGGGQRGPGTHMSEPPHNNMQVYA

[6] = target: Pro-neuregulin-1, membrane-bound isoform (Homo sapiens) (UniProt Q02297); assay: NRG1 binders on small-molecule microarrays, primary screen, psychiatric disease protein project, biochemical, small-molecule microarray, fluorescence 635/667 (AID 1075); settings: NRG1 binding, 635 nm fluorescence, higher = more signal;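 further: score combines 667 nm spot fluorescence with signal to noise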
Pro-neuregulin-1, membrane-bound isoform (Homo sapiens), sequence (Q02297 whole entry, looked up, the tested form may be a part, canonical isoform): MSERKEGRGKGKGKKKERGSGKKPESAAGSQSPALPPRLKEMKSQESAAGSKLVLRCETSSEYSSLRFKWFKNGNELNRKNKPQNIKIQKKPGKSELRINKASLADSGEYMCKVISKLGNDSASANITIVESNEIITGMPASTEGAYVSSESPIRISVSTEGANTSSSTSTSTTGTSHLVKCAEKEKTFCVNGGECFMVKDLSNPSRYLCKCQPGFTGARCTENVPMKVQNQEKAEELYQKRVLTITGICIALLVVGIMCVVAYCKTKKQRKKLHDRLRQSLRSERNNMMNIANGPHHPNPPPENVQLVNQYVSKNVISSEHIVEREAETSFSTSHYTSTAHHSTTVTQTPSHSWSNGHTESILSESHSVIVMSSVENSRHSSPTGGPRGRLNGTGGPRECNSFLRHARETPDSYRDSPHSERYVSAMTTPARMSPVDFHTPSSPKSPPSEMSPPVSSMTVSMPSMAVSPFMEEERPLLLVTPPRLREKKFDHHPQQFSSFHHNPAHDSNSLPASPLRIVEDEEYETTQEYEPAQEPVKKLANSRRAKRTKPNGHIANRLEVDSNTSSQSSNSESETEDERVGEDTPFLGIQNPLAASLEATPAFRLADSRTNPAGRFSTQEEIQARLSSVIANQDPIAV

[7] = system: Neuregulin-1 EGF-like domain; assay: binders of neuregulin-1 EGF-like domain, primary screen, biochemical, small-molecule microarray, 635 nm fluorescence (AID 1081); settings: small-molecule microarray binding, higher = more signal;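 further: binding of the protein to compounds printed on small-molecule microarray slides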
[8] = FRG1 promoter luciferase signal modulators, primary screen, FRG1 inhibition for FSHD, cell-based, C2C12 myotubes, firefly/Renilla luciferase, luminescence (AID 1084); settings: higher = more signal, called active from +8 up or from −8 down
[9] = binders of probe aFST on microarray, primary screen, stem cell growth factor project, biochemical, small-molecule microarray, fluorescence 635/667 (AID 1086); settings: higher = more signal;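 further: score merges 667 nm fluorescence with signal-to-noise of each printed compound spot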
[10] = binders of probe aHhip on microarray, primary screen, stem cell growth factor project, biochemical, small-molecule microarray, fluorescence 635/667 (AID 1087); settings: higher = more signal;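 further: score merges spot fluorescence at 667nm with spot signal to noise ratio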
[11] = system: PRMT1 (protein arginine N-methyltransferase 1); assay: PRMT1 binders on small-molecule microarrays, primary screen, biochemical, small-molecule microarray, 635 nm fluorescence (AID 1088); settings: small-molecule microarray binding, higher = more signal;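 further: binding of Prmt1 protein to compounds spotted on small-molecule microarray slides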
[12] = yeast growth modulation, basal conditions, primary screen, YJM789 clinical isolate, OD600, 24 h (AID 1089);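 further: growth of clinical yeast isolate S. cerevisiae YJM 789 seeded 1000 cells per well; test concentration not given here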; settings: S. cerevisiae YJM789 growth, higher = more signal, called active from +8 up or from −8 down
[13] = fission yeast growth modulation, primary screen, strain 972, OD600, 24 h, no modulator (AID 1090);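 further: basal condition with compound alone and no growth modifier present; test concentration not given here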; settings: S. pombe 972 growth, higher = more signal, called active from +8 up or from −8 down
[14] = S. cerevisiae growth modulation with rapamycin, primary screen, strain BY4716, OD600, 96 h (AID 1091); settings: higher = more signal, called active from +8 up or from −8 down; further: test concentration not given here
[15] = target: Torsin-1A-interacting protein 2 (Homo sapiens) (UniProt Q8NFQ8); assay: LULL1 binders on small-molecule microarray, primary screen, cell lysate, human LULL1 lysate, 635/667 nm fluorescence (AID 1092); settings: hLULL1 lysate binding, 635 nm fluorescence, higher = more signal;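 further: probe is lysate of COS7 cells overexpressing human LULL1; score merges per-feature 667 nm fluorescence with signal-to-noise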
Torsin-1A-interacting protein 2 (Homo sapiens), sequence (Q8NFQ8 whole entry, looked up): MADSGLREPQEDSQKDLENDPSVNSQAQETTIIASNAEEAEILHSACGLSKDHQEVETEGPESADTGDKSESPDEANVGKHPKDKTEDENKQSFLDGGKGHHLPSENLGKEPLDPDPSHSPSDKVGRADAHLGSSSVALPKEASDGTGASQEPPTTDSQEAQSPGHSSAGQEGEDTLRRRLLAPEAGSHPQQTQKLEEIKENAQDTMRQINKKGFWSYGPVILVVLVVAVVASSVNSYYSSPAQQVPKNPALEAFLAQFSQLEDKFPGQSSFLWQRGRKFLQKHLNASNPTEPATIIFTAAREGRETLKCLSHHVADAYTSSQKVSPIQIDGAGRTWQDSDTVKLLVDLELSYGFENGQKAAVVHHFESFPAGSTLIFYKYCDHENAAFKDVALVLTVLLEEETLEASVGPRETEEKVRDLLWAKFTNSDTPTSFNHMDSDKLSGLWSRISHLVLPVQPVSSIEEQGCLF

[16] = E. coli growth modulation, two-sided OD650, primary screen, E. coli filamentation project, strain DRC41, 24 h (AID 1093); settings: OD650, 24 h, higher = more signal, called active from +8 up or from −8 down;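 further: MC1000 strain lacking acrAB efflux and sulA so SOS filamentation is blocked; test concentration not given here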
[17] = small-molecule microarray binders of probe aLefty2, primary screen, biochemical, biotinylated probe, 635/667 nm fluorescence (AID 1094); settings: higher = more signal;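 further: score merges spot fluorescence near 667 nm with spot signal-to-noise ratio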
[18] = system: Noggin (protein binding on small-molecule microarray); assay: Noggin binders on small-molecule microarray, primary screen, biochemical, 635/667 nm fluorescence (AID 1095); settings: 635 nm fluorescence, higher = more signal;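 further: score merges 667 nm feature fluorescence with signal to noise over triplicate slides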
[19] = target: Neurogenic locus notch homolog protein 3 (Homo sapiens) (UniProt Q9UM47); assay: NOTCH3 binders on small-molecule microarray, primary screen, biochemical, 635/667 nm fluorescence (AID 1096); settings: NOTCH3 binding, 635 nm fluorescence, higher = more signal
[20] = small-molecule microarray binders of probe aEGFR, primary screen, biochemical, biotinylated probe, 635/667 nm fluorescence (AID 1097); settings: higher = more signal;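 further: probe is a biotinylated anti-EGFR antibody binding compounds printed on slides; score combines fluorescence near 667 nm and signal to noise of each spot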

SMILES	composite z-score [1]	composite z-score [2]	composite z-score [3]	composite z-score [4]	composite z-score [5]	composite z-score [6]	composite z-score [7]	z-score [8]	composite z-score [9]	composite z-score [10]	composite z-score [11]	z-score [12]	z-score [13]	z-score [14]	composite z-score [15]	z-score [16]	composite z-score [17]	composite z-score [18]	composite z-score [19]	composite z-score [20]
O=C1C[C@@](C(=O)NCCN2CCOCC2)(c2ccc([N+](=O)[O-])cc2)[C@@H](c2ccc(CO)cc2I)N1C1CCCCC1	-0.218	-0.0103	-0.0736	0.262	0.64	0.148	1.43	1.21 (inactive)	-0.0352	-0.0717	1.3	-1.9 (inactive)	-2.09 (inactive)	-1.05 (inactive)	2.79	0.685 (inactive)	-0.147	0.914	0.91	-0.0963
CCCCCCc1nc(-c2cc(C)c(OC)c(C)c2)c(C)c2c1[Si](C(C)C)(C(C)C)OC2	-0.0656	0.0489	-0.093	-0.0949	0.0241	-0.391	-0.453	0.785 (inactive)	0.021	-0.116	-0.92	0.0333 (inactive)	-0.922 (inactive)	0.276 (inactive)	-0.407	0.352 (inactive)	-0.0915	0.058	-0.127	-0.171
O=C1C2C=CC(C(O)c3ccc(F)cc3)N(n3cnnc3)C2C(=O)N1Cc1ccccc1 (stereo not given)	0.352	-0.131	-0.12	-0.201	-0.0052	0.439	-0.191	0.594 (inactive)	0.19	-0.282	-0.301	0.271 (inactive)	0.767 (inactive)	-0.1 (inactive)	1.05	-0.997 (inactive)	0.0137	-0.685	-0.874	-0.208
COC(=O)[C@@]1(Cc2ccc(OC)cc2)[C@@H]2C(=CC(=O)[C@H]2CC(=O)C(=O)N(C)C)CN1C(=O)c1ccccc1	0.928	-0.262	0.0921	0.582	1.77	1.39	1.18	1.46 (inactive)	1.97	0.177	0.464	0.244 (inactive)	0.693 (inactive)	2.88 (inactive)	3.54	-1.08 (inactive)	0.413	-0.343	1.03	0.0364
O=C(NCC(F)(F)F)[C@@H]1c2ccccc2C(=O)N(Cc2ccccc2C(F)(F)F)[C@H]1c1ccc(CO)cc1	0.597	-0.0704	-0.156	0.424	-0.169	0.997	1.3	-1.49 (inactive)	-0.181	0.113	0.928	-0.268 (inactive)	-0.205 (inactive)	-0.503 (inactive)	1.28	0.31 (inactive)	-0.062	-0.416	-0.258	-0.274
